The record followed here is PubChem BioAssay.

Several values for one entry are separate records, joined by “and”; a condition that tells them apart may be missing. Equal values may be shown once. Activity calls are given as the source filed them.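 Rule for the calls: active = inhibition at or above 50% relative to wild type and mutant plate controls; inactive = inhibition below 50%.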

A short description of this experiment: loss of swimming-algae plug formation – whole organism, Chlamydomonas reinhardtii, WT vs cilia-less mutant, absorbance, 96-well, primary screen (AID 463189).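 Note: 0% = wild type cc124 cells in DMSO and 100% = ciliumless bld1 mutant cells.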 The conditions noted are these: Chlamydomonas reinhardtii gravitaxis, OD600 absorbance, 2 days; at 10 µM; hits give high values.
Usually inhibition stands for the relative decrease from the control value, in per cent. In the case of `NCC(O)c1cc(O)c(O)cc1F` (stereo not drawn), the inhibition is 1.21% (inactive).

For `Oc1ccc2c3c1O[C@H]1[C@@H](O)CC[C@@]4(O)C(C2)N(CC2CCC2)CCC314` (stereo partly drawn), the inhibition is 3.28% (inactive).

As to `CC1Cc2cc3c(cc2C(c2ccc(N)cc2)=NN1)OCO3` (stereo not drawn), the inhibition is 0.595% (inactive).

With `NC1CC1c1ccccc1` (stereo not drawn), the inhibition was 9.58% (inactive).

For the compound `CCCN1CCC[C@@H]2Cc3[nH]ncc3C[C@H]21`, the inhibition is 1.82% (inactive) and 2.66% (inactive).

Take `O=[N+]([O-])c1cc(O)c(O)c([N+](=O)[O-])c1`: the inhibition is -10.8% (inactive).

As for `CC1=C[C@@H]2c3cccc4[nH]cc(c34)C[C@H]2N(C)C1`, the inhibition is 69.4% (active).

With `COc1ccc2[nH]c3c(c2c1)CCNC3`, the inhibition is -4.14% (inactive).

As for `CC(N)Cc1c[nH]c2ccc(OCc3cccs3)cc12` (stereo not drawn), the inhibition is 5.48% (inactive).

With `NCC(CP(=O)(O)O)c1ccc(Cl)cc1` (stereo not drawn), the inhibition was -3.38% (inactive).

With `CC[C@@H](CO)NC(=O)[C@@H]1C=C2c3cccc4[nH]cc(c34)C[C@H]2N(C)C1`, the inhibition was -0.368% (inactive).

Regarding `O=C(OC1CCN(CCCl)CC1)C(c1ccccc1)c1ccccc1`, the inhibition was -11.2% (inactive).

For `CN1CCc2cc(O)cc3c2[C@H]1Cc1ccc(O)c(O)c1-3`, the inhibition was -0.305% (inactive).

With `N#CC(=Cc1ccc(O)c(O)c1)C(N)=S`, the inhibition was 10.3% (inactive).

As for `CCCN(CCC)C1Cc2cc(OC)c(OC)cc2C1`, the inhibition is -11.6% (inactive).

As to `CCn1cnc2c(Nc3cccc(Cl)c3)nc(N[C@@H]3CCCC[C@@H]3N)nc21`, the inhibition is 4.56% (inactive).

As for `NC(=O)CI`, the inhibition was -0.903% (inactive).

As to `CCS(=O)(=O)Nc1cccc(C(=C2CCCCC2)c2cnc[nH]2)c1`, the inhibition is 2.69% (inactive).
